According to PubChem BioAssay (EPA / NIEHS):
“And” between values parts separate entries of the source, which are not always exact repeats. Identical values can stand only once. Inconclusive results are not listed. A structure can be active in one record and inactive in another. The source made the active and inactive calls. The calls were made as follows, unless noted: active = hit-call score of the fitted dose curve at least 0.9, where 1 is the maximum; inactive = score below 0.9.

Columns and labels:
[1] = CCTE_Shafer_MEA_acute_AB: CCTE's Alamar Blue Assay for Cytotoxicity in the Neural Acute Assay, Shafer Lab (AID 2284069; active = hit-call score of the fitted dose curve at least 0.9, where 1 is the maximum;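 also: active compounds lower the viability signal compared with DMSO wells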)
Procedure, shortened: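 Cytotoxicity endpoint for acute MEA exposures of primary rat cortical neurons on day 13 or 15. Resazurin reduction is read fluorescently at 544/590 nm, with DMSO as the negative-control baseline.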

[2] = CCTE_Shafer_MEA_acute_LDH: CCTE's Lactate Dehydrogenase Assay for Cytotoxicity in the Neural Acute Assay, Shafer Lab (AID 2284086; active = hit-call score of the fitted dose curve at least 0.9, where 1 is the maximum;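 also: active means LDH release rises above DMSO vehicle level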)
Procedure, shortened: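 Primary rat cortical neurons on 48-well MEA plates, treated on day 13 or 15 post-plating. After the 40-min recording with compound, medium LDH release was read by absorbance at 490 nm. Gain of signal was fitted against DMSO negative control.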

[3] = CCTE_Shafer_MEA_dev_per_network_spike_spike_percent: CCTE's Neural Network Formation Assay for Percent of Spikes in a Network Spike, Shafer Lab (AID 2284054)
Procedure, shortened: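 Primary rat cortical neurons on 16-electrode MEA wells (PEI-coated, laminin at plating), exposed from day 0 with renewal at DIV 5 and 9; spikes within 0.05 s of network-spike peaks over total spikes, AUC across days 5, 7, 9, 12.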

[4] = UKN5_HCS_SBAD2_cell_viability: Viability Assessment in the University of Konstanz (UKN) Leist Lab Neurite Outgrowth Assay in human iPSC-derived immature Dorsal Root Ganglia Neurons (UKN5) (AID 2284056)
Procedure, shortened: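 iPSC-derived immature peripheral neurons (SBAD2) seeded on Matrigel with CHIR99021, SU5402 and DAPT, dosed 1 h later for 24 h. Viability from Hoechst H-33342 and calcein-AM live staining, high-content imaging; bidirectional fit versus DMSO.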

[5] = CCTE_Shafer_MEA_dev_LDH: CCTE's Lactate Dehydrogenase Assay for Cytotoxicity in the Neural Network Formation Assay, Shafer Lab (AID 2284068; active = hit-call score of the fitted dose curve at least 0.9, where 1 is the maximum;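 also: exposure for twelve days from plating with re-dosing on DIV 5 and 9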)
Procedure, shortened: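 Developing rat cortical networks on MEA plates are exposed to compound for 12 days from plating. LDH activity is measured spectrophotometrically, with DMSO as baseline.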

[6] = UKN5_HCS_SBAD2_neurite_outgrowth: University of Konstanz (UKN) Leist Lab Neurite Outgrowth Assay in human iPSC-derived immature Dorsal Root Ganglia Neurons (UKN5) (AID 2284070); settings: actives raise or lower the signal
Procedure, shortened: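 Human iPSC-derived immature DRG neurons (SBAD2) on Matrigel with CHIR99021 (1.5 uM), SU5402 (5 uM), DAPT (5 uM); compounds added 1 h post-seeding for 24 h. Calcein-AM neurite area imaged; bidirectional fit vs DMSO.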

[7] = CCTE_Shafer_MEA_dev_AB: CCTE's Alamar Blue Assay for Cytotoxicity in the Neural Network Formation Assay, Shafer Lab (AID 2284083; active = hit-call score of the fitted dose curve at least 0.9, where 1 is the maximum;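 also: resazurin reduction fluorescence as viability of cultured neurons; twelve days of exposure from plating with re-dosing on DIV 5 and 9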)
Procedure, shortened: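 Cytotoxicity companion to the developmental MEA: primary rat cortical neurons, 12-day exposure starting day 0, compound refreshed DIV 5 and 9; resazurin fluorescence, fitted against DMSO vehicle.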

[8] = CCTE_Shafer_MEA_dev_mutual_information_norm: CCTE's Neural Network Formation Assay for Mutual Information Normalization, Shafer Lab (AID 2284091);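 as to AC50: mutual information between electrodes summarised as area under curve across four recording days; potency is for a decrease in mutual information relative to DMSO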
Procedure, shortened: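 Rat cortical cultures, 48-well MEA, continuous exposure DIV 0–12 with full media/compound change DIV 5 and 9. Readout: inter-electrode mutual information, AxIS adaptive spike detection; AUC across DIV 5/7/9/12 recordings; DMSO baseline, negative fitting direction.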

[9] = CCTE_Shafer_MEA_dev_correlation_coefficient_mean: CCTE's Neural Network Formation Assay for Mean Correlation Coefficient, Shafer Lab (AID 2284093);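 as to AC50: well mean pairwise spike train correlation integrated as AUC over recording days 5 to 12; potency fitted for loss of correlation relative to DMSO vehicle wells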
Procedure, shortened: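 Extracellular firing from rat cortical networks on 48-well MEAs, DMSO-referenced, negative fitting direction. Compound present from plating to DIV12; mean pairwise correlation per well integrated over DIV5–12 recordings by trapezoidal AUC.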

[10] = UKN2_HCS_IMR90_neural_migration: University of Konstanz (UKN) Leist Lab Neural Crest Cell Migration Assay in human induced IMR90 Pluripotent Stem Cells (UKN2) (AID 2284204); settings: actives raise or lower the signal
Procedure, shortened: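 iPSC-derived IMR90 neural crest cells on PLO/laminin/fibronectin were seeded around silicone stoppers; after stopper removal, migration in N2-S medium with EGF and FGF ran 24 h before 24 h chemical exposure. Calcein-AM/Hoechst high-content imaging; bidirectional fit versus DMSO.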

[11] = UKN4_HCS_LUHMES_neurite_outgrowth: University of Konstanz (UKN) Leist Lab Neurite Outgrowth Assay in human LUHMES cells (UKN4) (AID 2284206); settings: actives raise or lower the signal
Procedure, shortened: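 LUHMES neuronal precursors differentiated 2 days, replated without cAMP/GDNF, then exposed to chemicals for 24 h. Neurite area imaged by high-content microscopy after calcein-AM staining; Hoechst H-33342 marks viability. Bidirectional fit versus DMSO.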

[12] = IUF_NPC1b_proliferation_BrdU_72hr: Leibniz Research Institute for Environmental Medicine (IUF) 72-hour Neural Progenitor Cell Bromodeoxyuridine (BrdU) Proliferation Assay (NPC1b) (AID 2284207)
Procedure, shortened: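 hNPC spheres (primary, GW 16-19 fetal cortex), single sphere/well, EGF+FGF medium; 72 h compound, no renewal; BrdU pulse last 16 h; luminescent ELISA; activity vs DMSO baseline; growth-factor withdrawal as positive control.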

[13] = IUF_NPC1a_proliferation_area_72hr: Leibniz Research Institute for Environmental Medicine (IUF) 72-hour Neural Progenitor Cell Proliferation Area Assay (NPC1a) (AID 2284208)
Procedure, shortened: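 Measured in 3D suspension: each well held one primary hNPC sphere grown with EGF and FGF at pH 7.2-7.6. Compound stayed on for 72 h, then area was imaged; spheres lacking growth factors defined reduced proliferation.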

[14] = IUF_NPC1_viability_72hr: Viability Assessment at 72 hours in the Leibniz Research Institute for Environmental Medicine (IUF) Neural Progenitor Cell Proliferation Assay (NPC1) (AID 2284209)
Procedure, shortened: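 Human fetal-cortex neural progenitor spheres (0.25–0.35 mm, one per well) grown in EGF/FGF proliferation medium at 37C, pH 7.2-7.6, exposed 72 h without renewal; viability read as alamar blue resazurin-to-resorufin fluorescence relative to DMSO.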

[15] = CCTE_Mundy_HCI_Cortical_Synap_Neur_Matur_NeuriteSpotCountPerNeuriteLength: CCTE's Synaptogenesis and Neurite Maturation Assay in rat cortical cells for Neurite Spot Count per Neurite Length, Mundy Lab (AID 2284210)
Procedure, shortened: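 Rat primary cortical cultures, glia arrested with AraC at DIV 5, were dosed with media change at DIV 7 and fixed at DIV 12. Synaptophysin puncta per MAP2-labelled neurite length were quantified by high-content imaging versus DMSO.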

[16] = CCTE_Mundy_HCI_Cortical_NOG_NeuriteCount: CCTE's Neurite Outgrowth Assay in rat cortical cells for Neurite Count, Mundy Lab (AID 2284212);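 also: cells fixed about two days after chemical exposure began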
Procedure, shortened: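 Neurite number per cell from high-content imaging of betaIII-tubulin immunostaining, with Hoechst nuclear counterstain.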

[17] = CCTE_Mundy_HCI_Cortical_Synap_Neur_Matur_NeuriteLength: CCTE's Synaptogenesis and Neurite Maturation Assay in rat cortical cells for Neurite Length, Mundy Lab (AID 2284214)
Procedure, shortened: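 Rat primary cortical cells were plated, treated with AraC at DIV 5 to arrest glial growth, then chemical-dosed with media change at DIV 7 through DIV 12. Fixed cells stained for MAP2, synaptophysin and Hoechst; neurite length quantified by high-content imaging.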

[18] = CCTE_Mundy_HCI_Cortical_Synap_Neur_Matur_NeuriteSpotCountPerNeuron: CCTE's Synaptogenesis and Neurite Maturation Assay in rat cortical cells for Neurite Spot Count per Neuron Count, Mundy Lab (AID 2284215)
Procedure, shortened: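 Developing rat cortical neurons, with glia suppressed by AraC, are exposed to chemicals from DIV 7 to DIV 12. Automated fluorescence imaging of MAP2-labelled neurites and synaptophysin puncta yields a count per neuron, normalised against DMSO wells.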

DIO3 (gene 1735) = assay: CCTE_GLTED_hDIO3: CCTE's human Deiodinase 3 (DIO3) Inhibition Assay, Great Lakes Toxicology and Ecology Division (GLTED) Lab (AID 2284055; active = hit-call score of the fitted dose curve at least 0.9, where 1 is the maximum;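 also: potency is for inhibition seen as loss of released iodide signal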)
Procedure, shortened: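 Cell-free assay with human DIO3 enzyme produced by adenovirus expression; enzyme incubated with test chemical for 3 hours. Liberated iodide then measured by Sandell-Kolthoff absorbance; loss of signal versus DMSO baseline indicates inhibition, run in triplicate.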

[19] = TAMU_PeakParms_SingleDonor1434_Chronotropy: Texas A&M University (TAMU) 1.5-hr Human Induced Pluripotent Stem Cell (iPSC)-derived Cardiomyocytes Calcium (Ca+2) Flux Assay for Cardiotoxicity: Chronotropy (changes in peak frequency) (AID 2284217); settings: actives raise or lower the signal
Procedure, shortened: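 Using fluorescent Ca2+ flux, average beats per second are measured in human iPSC-derived cardiomyocytes treated 90 min (0.5% DMSO vehicle, 0.2–100 uM). Non-beating data points are removed; activity is modeled in both directions relative to DMSO controls.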

Measured: AC50

COP(=S)(OC)Oc1ccc(SC)c(C)c1
inactive: [1]

O=C(O)CCCOc1ccc(Cl)cc1Cl
inactive: [1] | [2]

CC(C)N(C(=O)COc1nnc(C(F)(F)F)s1)c1ccc(F)cc1
active: [3] 15 µM | [5] 15 µM | [7] 7.79 µM | [9] 15 µM
inactive: [3] | [4] | [5] | [6] | [7] | [2] | [8] | [9] | [10] | [11] | [12] | [13] | [14] | [15] | [16] | [17] | [18]

CCOCN(C(=O)CCl)c1c(C)cccc1CC
active: DIO3 (gene 1735) 58.1 µM | [19] 4.73 µM

CC1(C)C(C=C(Cl)Cl)C1C(=O)OC(C#N)c1ccc(F)c(Oc2ccccc2)c1 (centres undefined)
active: [3] 1.72 µM and 13.6 µM and 4.24 µM | [5] 42.3 µM | [7] 64.4 µM | [8] 268 nM and 6.41 µM and 2.77 µM | [9] 1.06 µM and 8.22 µM and 7.24 µM | [12] 8.05 µM | [15] 82.7 µM | [16] 77.2 µM | [17] 33.1 µM and 2.98 µM | [18] 72 µM and 15 µM
inactive: [5] | [1] | [7] | [2] | [10] | [13] | [14] | [15] | [16]

CCC(C)(NC(=O)c1cc(Cl)c(C)c(Cl)c1)C(=O)CCl (centres undefined)
active: DIO3 (gene 1735) 41.2 µM

N#Cc1c(Cl)c(Cl)c(Cl)c(C#N)c1Cl
active: DIO3 (gene 1735) 0.404 µM
inactive: [1]

O=S1OCC2C(CO1)C1(Cl)C(Cl)=C(Cl)C2(Cl)C1(Cl)Cl (centres undefined)
inactive: [1] | [2] | [12] | [13]
active: [3] 4.76 µM | [5] 8.55 µM | [7] 9.32 µM | [8] 7.83 µM | [9] 8.13 µM | [10] 13.9 µM | [11] 16.3 µM | [14] 2.63 µM | [15] 22.4 µM | [16] 22.1 µM | [18] 15 µM | [19] 4.73 µM
